Reference: PubChem BioAssay (NCI)
This is part of a sample that, as a whole, favours compounds with a hit. Of some 83,000 tested, about 20% had one in any assay.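 Results are percent growth after 48 hours of single-concentration exposure. 100 means growth as in untreated cells, lower positive values show inhibition; negative values down to -100 show cell death.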 Active and inactive are the calls of the source. How the source made its calls: active means growth percent below 10; inactive means the rest.

Columns and labels:
Experiment in all cases: NCI-60 one-dose screen, 48 h (100 = growth as untreated, 0 = no growth, -100 = all killed)
Conditions in all cases: 10 µM unless noted
HT29 colon = test system: HT29 colon
SNB-75 CNS = test system: SNB-75 CNS
SNB-19 CNS = test system: SNB-19 CNS
U251 CNS = test system: U251 CNS
PC-3 prostate = test system: PC-3 prostate
SK-MEL-5 melanoma = test system: SK-MEL-5 melanoma
UACC-62 melanoma = test system: UACC-62 melanoma
LOX IMVI melanoma = test system: LOX IMVI melanoma
SK-MEL-28 melanoma = test system: SK-MEL-28 melanoma
SK-MEL-2 melanoma = test system: SK-MEL-2 melanoma
EKVX NSCLC = test system: EKVX NSCLC
SN12C renal = test system: SN12C renal
UO-31 renal = test system: UO-31 renal
TK-10 renal = test system: TK-10 renal
ACHN renal = test system: ACHN renal
CAKI-1 renal = test system: CAKI-1 renal
A498 renal = test system: A498 renal
CCRF-CEM leukemia = test system: CCRF-CEM leukemia
MOLT-4 leukemia = test system: MOLT-4 leukemia

Measured: growth

O=C(N/N=C/c1c(Cl)cccc1Cl)c1ccc(C(F)(F)F)nc1Nc1cccc(C(F)(F)F)c1
inactive: HT29 colon 15.6% | SNB-75 CNS 48.8% | SNB-19 CNS 19.6% | SK-MEL-28 melanoma 36.6% | SK-MEL-2 melanoma 26% | EKVX NSCLC 16.9% | CAKI-1 renal 13.8%
active: U251 CNS 2.92% | PC-3 prostate 7.85% | SK-MEL-5 melanoma 7.65% | UACC-62 melanoma -3.04% | LOX IMVI melanoma 3.01% | SN12C renal 1.33% | UO-31 renal 1.91% | TK-10 renal 1.46% | ACHN renal -15.7% | A498 renal -5.26% | CCRF-CEM leukemia -8.45% | MOLT-4 leukemia -12.9%

COc1ccc2c(c1)c(-c1nn3cc(-c4cccs4)nc3s1)cn2C
inactive: HT29 colon 52.1% | SNB-75 CNS 50.3% | SNB-19 CNS 82.5% | U251 CNS 65.9% | PC-3 prostate 69.6% | SK-MEL-5 melanoma 66.7% | UACC-62 melanoma 64.1% | LOX IMVI melanoma 54.1% | SK-MEL-28 melanoma 97.8% | SK-MEL-2 melanoma 91.5% | EKVX NSCLC 66.2% | SN12C renal 79.3% | UO-31 renal 39.3% | TK-10 renal 73.3% | ACHN renal 69.9% | CAKI-1 renal 55.3% | A498 renal 50.3% | CCRF-CEM leukemia 67% | MOLT-4 leukemia 45.7%

Nc1nc(Cl)cc(=O)n1Cc1ccccc1
inactive: HT29 colon 103% | SNB-75 CNS 82.3% | SNB-19 CNS 93.7% | U251 CNS 101% | PC-3 prostate 95.7% | SK-MEL-5 melanoma 108% | UACC-62 melanoma 88.6% | LOX IMVI melanoma 92.1% | SK-MEL-28 melanoma 108% | SK-MEL-2 melanoma 105% | EKVX NSCLC 94.1% | SN12C renal 90.9% | UO-31 renal 82.9% | TK-10 renal 92.7% | ACHN renal 107% | CAKI-1 renal 85.3% | A498 renal 99.4% | CCRF-CEM leukemia 98.7% | MOLT-4 leukemia 86.8%

C/C=C(\C)C(=O)N[C@H]1[C@@H](OC(C)=O)C[C@]2(C)C3CC[C@@]4(C)C(CC[C@@H]4C(C)N(C)C)C3CCC2[C@H]1O (some centres undefined)
active: SK-MEL-28 melanoma -35.8%
inactive: HT29 colon 11.3% | SNB-75 CNS 60.3% | SNB-19 CNS 101% | U251 CNS 68.7% | PC-3 prostate 45% | UACC-62 melanoma 13.6% | LOX IMVI melanoma 16.8% | SK-MEL-2 melanoma 97.2% | EKVX NSCLC 62.7% | SN12C renal 75.3% | UO-31 renal 10.5% | TK-10 renal 65.5% | ACHN renal 67.9% | CAKI-1 renal 65.6% | A498 renal 85.8% | CCRF-CEM leukemia 39.7% | MOLT-4 leukemia 65.6%

CN(C)CCS(=O)(=O)Nc1cc(-c2ccc3ncc(C#N)c(Nc4ccc(F)c(Cl)c4)c3c2)cnc1Cl
active: HT29 colon 5.5% | SNB-75 CNS -21% | SNB-19 CNS -67.2% | U251 CNS -46.2% | PC-3 prostate -43.5% | SK-MEL-5 melanoma -89.8% | UACC-62 melanoma -77.2% | LOX IMVI melanoma -61.3% | SK-MEL-28 melanoma -31.5% | SK-MEL-2 melanoma -40.4% | EKVX NSCLC -43.5% | SN12C renal 0.75% | UO-31 renal -55.5% | TK-10 renal -35.5% | ACHN renal 8.58% | CAKI-1 renal -42.3% | A498 renal -49.9% | CCRF-CEM leukemia 1.06% | MOLT-4 leukemia -25.9%

c1ccc(Cc2nn3cc(-c4ccccc4)nc3s2)cc1
inactive: HT29 colon 94.9% | SNB-75 CNS 102% | SNB-19 CNS 103% | U251 CNS 107% | PC-3 prostate 93.7% | SK-MEL-5 melanoma 101% | UACC-62 melanoma 82.6% | LOX IMVI melanoma 86.2% | SK-MEL-28 melanoma 109% | SK-MEL-2 melanoma 97% | EKVX NSCLC 95.9% | SN12C renal 103% | UO-31 renal 95.4% | TK-10 renal 89.5% | ACHN renal 106% | CAKI-1 renal 98.7% | A498 renal 96.5% | CCRF-CEM leukemia 102% | MOLT-4 leukemia 93.9%

COc1ccc(-c2[nH]ncc2-c2cc3c(c(OC)c2)OCC(=O)N3)cc1
active: SNB-75 CNS -20.2% | SK-MEL-2 melanoma 9.07% | TK-10 renal 1.85% | A498 renal -21%
inactive: HT29 colon 37.2% | SNB-19 CNS 24.7% | U251 CNS 11.3% | PC-3 prostate 17.6% | SK-MEL-5 melanoma 11.9% | UACC-62 melanoma 25.3% | LOX IMVI melanoma 41.7% | SK-MEL-28 melanoma 57.6% | EKVX NSCLC 38.7% | SN12C renal 35.8% | UO-31 renal 36.4% | ACHN renal 36.7% | CAKI-1 renal 26% | CCRF-CEM leukemia 23.2% | MOLT-4 leukemia 31.9%

CNC(=O)c1cc(-n2ccc3cc(NC(=O)c4ccc(N5CCOCC5)c(C(F)(F)F)c4)ccc32)ccn1
inactive: HT29 colon 25.1% | SNB-75 CNS 85.9% | SNB-19 CNS 81.1% | U251 CNS 50.3% | SK-MEL-5 melanoma 24.6% | UACC-62 melanoma 38.7% | LOX IMVI melanoma 36.1% | SK-MEL-28 melanoma 82.2% | SK-MEL-2 melanoma 91.1% | EKVX NSCLC 83.9% | SN12C renal 64.3% | UO-31 renal 50.2% | TK-10 renal 86.8% | ACHN renal 61.5% | CAKI-1 renal 63.6% | A498 renal 25.9% | CCRF-CEM leukemia 30.1% | MOLT-4 leukemia 34.6%

O=C(N/N=C/c1ccc(Cl)cc1)c1ccc(C(F)(F)F)nc1Nc1cccc(C(F)(F)F)c1
inactive: HT29 colon 16.1% | SNB-75 CNS 61.3% | SNB-19 CNS 30.4% | UACC-62 melanoma 26.7% | SK-MEL-2 melanoma 25.8% | EKVX NSCLC 17.7% | UO-31 renal 10% | TK-10 renal 26.6% | ACHN renal 13% | A498 renal 12.6% | CCRF-CEM leukemia 33.9%
active: U251 CNS 5.89% | PC-3 prostate 9.4% | LOX IMVI melanoma -13.9% | SK-MEL-28 melanoma -2% | SN12C renal 4.9% | CAKI-1 renal -5.88% | MOLT-4 leukemia 2.2%

c1cc(NCCc2ccncc2)nc(-n2cnc3ccccc32)c1
inactive: HT29 colon 92.7% | SNB-75 CNS 112% | SNB-19 CNS 99.9% | U251 CNS 82.2% | PC-3 prostate 83% | SK-MEL-5 melanoma 93.7% | UACC-62 melanoma 91.2% | LOX IMVI melanoma 79.4% | SK-MEL-28 melanoma 109% | SK-MEL-2 melanoma 86.8% | EKVX NSCLC 102% | SN12C renal 90.4% | UO-31 renal 74.9% | TK-10 renal 86.9% | ACHN renal 65.4% | CAKI-1 renal 81.2% | A498 renal 69.3% | CCRF-CEM leukemia 99.8% | MOLT-4 leukemia 86.4%

Nc1cc2c(cc1Br)-c1cc(Cl)ccc1C2=O
inactive: HT29 colon 102% | SNB-75 CNS 96.8% | U251 CNS 98.1% | PC-3 prostate 95.2% | SK-MEL-5 melanoma 90.9% | UACC-62 melanoma 96.3% | LOX IMVI melanoma 102% | SK-MEL-28 melanoma 106% | SK-MEL-2 melanoma 100% | EKVX NSCLC 86.5% | SN12C renal 102% | TK-10 renal 115% | ACHN renal 100% | CAKI-1 renal 78.5% | A498 renal 102% | CCRF-CEM leukemia 98.2% | MOLT-4 leukemia 88.2%

O=c1c2cc(F)ccc2sc2c(NCCO)nc3ccccc3c12
inactive: HT29 colon 107% | SNB-75 CNS 87% | SNB-19 CNS 94% | U251 CNS 97.6% | PC-3 prostate 105% | SK-MEL-5 melanoma 99.4% | UACC-62 melanoma 94.2% | LOX IMVI melanoma 97.2% | SK-MEL-28 melanoma 126% | SK-MEL-2 melanoma 102% | EKVX NSCLC 83.3% | SN12C renal 98.4% | UO-31 renal 77.8% | TK-10 renal 114% | ACHN renal 103% | CAKI-1 renal 90.8% | A498 renal 80.6% | CCRF-CEM leukemia 105% | MOLT-4 leukemia 104%

COc1ccc(-c2nc3sc(-c4ccc(Cl)cc4)cn3n2)cc1
active: SNB-75 CNS -1.66% | SNB-19 CNS -1.95% | U251 CNS -67.9% | SN12C renal 5.26% | UO-31 renal -7.46% | TK-10 renal -30.8% | ACHN renal -74% | CAKI-1 renal -3.32% | A498 renal -25.3%
inactive: HT29 colon 17.3% | PC-3 prostate 58.1% | SK-MEL-5 melanoma 72.6% | UACC-62 melanoma 68.6% | LOX IMVI melanoma 54.2% | SK-MEL-28 melanoma 100% | SK-MEL-2 melanoma 106% | EKVX NSCLC 47.5% | CCRF-CEM leukemia 69.5% | MOLT-4 leukemia 82.6%

NC(=O)Nc1ccc2ncnc(Nc3ccc(Cl)cc3)c2c1
inactive: HT29 colon 91.6% | SNB-75 CNS 95% | SNB-19 CNS 78.6% | U251 CNS 95.7% | PC-3 prostate 79% | SK-MEL-5 melanoma 89.2% | UACC-62 melanoma 87.9% | LOX IMVI melanoma 95.5% | SK-MEL-28 melanoma 106% | SK-MEL-2 melanoma 127% | EKVX NSCLC 22.4% | SN12C renal 81.9% | UO-31 renal 58% | TK-10 renal 26.5% | ACHN renal 47.4% | CAKI-1 renal 40.1% | A498 renal 43.4% | CCRF-CEM leukemia 96% | MOLT-4 leukemia 71.2%

Cc1ccc(/C=C2\Oc3ccc(O)c(O)c3C2=O)cc1
inactive: HT29 colon 87.8% | SNB-75 CNS 32.5% | U251 CNS 20.2% | PC-3 prostate 43.3% | SK-MEL-5 melanoma 47.3% | UACC-62 melanoma 45.3% | LOX IMVI melanoma 16.9% | SK-MEL-28 melanoma 53.6% | SK-MEL-2 melanoma 87.6% | EKVX NSCLC 19.7% | SN12C renal 62.8% | UO-31 renal 13.5% | TK-10 renal 98% | ACHN renal 29.1% | CAKI-1 renal 34.4% | A498 renal 70.2% | CCRF-CEM leukemia 15.6% | MOLT-4 leukemia 29.6%
